# Reference: PubChem BioAssay (Tox21)
# Results filed as inconclusive are left out. Where a call stands in place of a potency, no number is given. Calls of active or inactive are those of the source. Unless noted, the call rests on the fitted dose curve; in most records, active means well fitted curve in the direction sought with a large enough effect in the repeat runs; inconclusive means weak or mixed curves; inactive means no such curve, though single readings can be large; an effect the other way counts as inactive or inconclusive. Positions of bridges follow the written chain, without caps; N, C: chain ends. Non-standard residues stand in square brackets, D forms with d. Residues, ends and D or L forms follow the SMILES beside them. *: point of attachment. Dab(CH2SO3H) = N[C@@H](CCNCS(=O)(=O)O)C(=O)O; X3 = CC[C@@H](C)CCCCC(=O)*; Dab = NCC[C@H](N)C(=O)O
# Tests used:
# [1] = qHTS assay to test for compound auto fluorescence at 535 nm (green) in HEK293 cells (AID 720680)
# [2] = qHTS assay to test for compound auto fluorescence at 460 nm (blue) in HEK293 cell free culture (AID 720681)
# Method in brief: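 Test compounds were pinned into cell-free culture medium (DMEM with 10% FBS) and fluorescence was read directly at Ex/Em 405/460 nm. Signals were expressed as fluorescence equivalents of triamterene, with DMSO vehicle as control.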
# [3] = qHTS assay to test for compound auto fluorescence at 535 nm (green) in HEK293 cell free culture (AID 720682)
# Method in brief: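 Green-label autofluorescence (485 nm excitation, 535 nm emission) measured on compound added to cell-free culture medium (DMEM, 10% FBS). Output is expressed relative to fluorescein.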
# [4] = qHTS assay to test for compound auto fluorescence at 590 nm (red) in HEK293 cell free culture (AID 720683)
# Method in brief: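 Tox21 10K library compounds were pinned into cell-free DMEM with 10% FBS and fluorescence was read at excitation 540 nm. Activity is expressed as Rose Bengal sodium equivalency.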
# [5] = qHTS assay to test for compound auto fluorescence at 590 nm (red) in HepG2 cell free culture (AID 720684)
# Method in brief: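 Readout: intrinsic compound fluorescence at 590 nm emission after 540 nm excitation, scaled to Rose Bengal sodium. Matrix was cell-free MEM with 10% FBS; DMSO vehicle wells served as control.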
# [6] = qHTS assay to test for compound auto fluorescence at 460 nm (blue) in HepG2 cell free culture (AID 720685)
# Method in brief: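 Cell-free plates of MEM plus 10% FBS received 23 nL compound or DMSO vehicle; blue-channel (405/460 nm) intensity scored against triamterene as reference fluorophore.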
# [7] = qHTS assay to test for compound auto fluorescence at 535 nm (green) in HepG2 cell free culture (AID 720686)
# [8] = qHTS assay to test for compound auto fluorescence at 460 nm (blue) in HepG2 cells (AID 720687)
# Method in brief: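 Cells (2,000/well in MEM with 10% FBS) attached overnight at 37 C, then were exposed to compound or DMSO for 1 hr at 37 C, 5% CO2. Fluorescence read at Ex/Em 405/460 nm, expressed as triamterene-equivalent signal.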
# [9] = biological target: Glucocorticoid receptor (Homo sapiens) (UniProt P04150); assay: qHTS assay to identify small molecule agonists of the glucocorticoid receptor (GR) signaling pathway (AID 720691; active means well fitted activation curve with a large enough effect in the signal ratio in the repeat runs, not every such curve was filed as active; the % refers to the signal ratio); settings: GR-bla HeLa, beta-lactamase reporter ratio, 18 h; activation: at 62.4 µM (top of the series)
# Method in brief: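 Compounds in DMSO, alongside positive controls, were added to GR-bla HeLa reporter cells and incubated 18 h at 37 C; GRE-driven beta-lactamase was detected by fluorescence after 2 h with FRET substrate at room temperature.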
# [10] = biological target: Glucocorticoid receptor (Homo sapiens) (UniProt P04150); assay: qHTS assay to identify small molecule antagonists of the glucocorticoid receptor (GR) signaling pathway (AID 720692; active means well fitted inhibition curve with a large enough effect in the signal ratio in the repeat runs, not every such curve was filed as active; the % refers to the signal ratio)
# Method in brief: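 In a 1536-well cell format, compounds were added 4 h after seeding GR-bla HeLa cells, together with dexamethasone at 5 nM final; reporter activity was measured by FRET-substrate fluorescence following 18 h at 37 C.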
# [11] = qHTS assay to identify small molecule antagonists of the glucocorticoid receptor (GR) signaling pathway - cell viability counter screen (AID 720693); further: nearly all actives have a fitted effect of over 55% in size
# [12] = qHTS assay for identifying genotoxic compounds that show differential cytotoxicity against isogenic chicken DT40 cell lines with known DNA damage response pathways - wild type cell line (AID 743012); further: nearly all actives have a fitted effect of over 60% in size
# Method in brief: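 Viability of DNA repair-proficient chicken DT40 cells was assessed by CellTiter-Glo luminescence following 40 h compound exposure at 37 C/5% CO2.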
# [13] = qHTS assay to identify small molecule antagonists of the androgen receptor (AR) signaling pathway - cell viability counter screen (AID 743033; further: nearly all actives have a fitted effect of over 45% in size)
# [14] = qHTS assay to identify small molecule antagonists of the androgen receptor (AR) signaling pathway using the MDA cell line - cell viability counter screen (AID 743041; further: nearly all actives have a fitted effect of over 45% in size)
# Method in brief: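 qHTS viability read-out; MDA-kb2 AR-luc; R1881-stimulated; 16 h exposure at 37C, 0% CO2; CellTiter-Fluor, 30 min; fluorescence intensity.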
# [15] = qHTS assay for identifying genotoxic compounds that show differential cytotoxicity against isogenic chicken DT40 cell lines with known DNA damage response pathways - Rad54/Ku70 mutant cell line (AID 743015); further: nearly all actives have a fitted effect of over 60% in size; further: potency means the concentration at half of the fitted maximal effect
# [16] = qHTS assay for identifying genotoxic compounds that show differential cytotoxicity against isogenic chicken DT40 cell lines with known DNA damage response pathways - Rev3 mutant cell line (AID 743014); further: nearly all actives have a fitted effect of over 55% in size; further: potency means the concentration at half of the fitted maximal effect
# [17] = biological target: Androgen receptor (Homo sapiens) (UniProt P10275); assay: qHTS assay to identify small molecule antagonists of the androgen receptor (AR) signaling pathway (AID 743035; active means well fitted inhibition curve with a large enough effect in the signal ratio in the repeat runs, not every such curve was filed as active; the % refers to the signal ratio)
# Method in brief: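 Reporter HEK293 cells were exposed to compounds and R1881 overnight (16 h, 37C); beta-lactamase activity was then quantified by FRET fluorescence.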
# [18] = biological target: Androgen receptor (Homo sapiens) (UniProt P10275); assay: qHTS assay to identify small molecule agonists of the androgen receptor (AR) signaling pathway using the MDA cell line (AID 743040; further: nearly all actives have a fitted effect of over 20% in size)
# Method in brief: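 Agonist activity is measured as luciferase luminescence in human MDA-kb2 cells whose MMTV reporter responds to both AR and GR. Compounds in DMSO incubate 16 h at 37C, 0% CO2, and ONE-Glo is read after 30 min.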
# [19] = biological target: Androgen receptor (Homo sapiens) (UniProt P10275); assay: qHTS assay to identify small molecule antagonists of the androgen receptor (AR) signaling pathway using the MDA cell line (AID 743042; further: nearly all actives have a fitted effect of over 55% in size)
# Method in brief: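 MDA-kb2 cells (human breast carcinoma, stably carrying an MMTV-luciferase reporter responsive to AR and GR) were plated at 3,000 cells/well and preincubated 5 hr at 37C, then given compound plus R1881 agonist for 16 h. ONE-Glo luminescence was read.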
# [20] = biological target: Androgen receptor (Homo sapiens) (UniProt P10275); assay: qHTS assay to identify small molecule agonists of the androgen receptor (AR) signaling pathway (AID 743036; active means well fitted activation curve with a large enough effect in the signal ratio in the repeat runs, with a control signal flat, not every such curve was filed as active; the % refers to the signal ratio)
# Method in brief: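 AR-UAS-bla HEK293 cells, plated 4 h before dosing, were treated with compound for 16 h at 37C. beta-Lactamase reporter read after 2 h with LiveBLAzer B/G FRET substrate at room temperature.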
# Chain of Androgen receptor (Homo sapiens) (P10275 whole entry, looked up): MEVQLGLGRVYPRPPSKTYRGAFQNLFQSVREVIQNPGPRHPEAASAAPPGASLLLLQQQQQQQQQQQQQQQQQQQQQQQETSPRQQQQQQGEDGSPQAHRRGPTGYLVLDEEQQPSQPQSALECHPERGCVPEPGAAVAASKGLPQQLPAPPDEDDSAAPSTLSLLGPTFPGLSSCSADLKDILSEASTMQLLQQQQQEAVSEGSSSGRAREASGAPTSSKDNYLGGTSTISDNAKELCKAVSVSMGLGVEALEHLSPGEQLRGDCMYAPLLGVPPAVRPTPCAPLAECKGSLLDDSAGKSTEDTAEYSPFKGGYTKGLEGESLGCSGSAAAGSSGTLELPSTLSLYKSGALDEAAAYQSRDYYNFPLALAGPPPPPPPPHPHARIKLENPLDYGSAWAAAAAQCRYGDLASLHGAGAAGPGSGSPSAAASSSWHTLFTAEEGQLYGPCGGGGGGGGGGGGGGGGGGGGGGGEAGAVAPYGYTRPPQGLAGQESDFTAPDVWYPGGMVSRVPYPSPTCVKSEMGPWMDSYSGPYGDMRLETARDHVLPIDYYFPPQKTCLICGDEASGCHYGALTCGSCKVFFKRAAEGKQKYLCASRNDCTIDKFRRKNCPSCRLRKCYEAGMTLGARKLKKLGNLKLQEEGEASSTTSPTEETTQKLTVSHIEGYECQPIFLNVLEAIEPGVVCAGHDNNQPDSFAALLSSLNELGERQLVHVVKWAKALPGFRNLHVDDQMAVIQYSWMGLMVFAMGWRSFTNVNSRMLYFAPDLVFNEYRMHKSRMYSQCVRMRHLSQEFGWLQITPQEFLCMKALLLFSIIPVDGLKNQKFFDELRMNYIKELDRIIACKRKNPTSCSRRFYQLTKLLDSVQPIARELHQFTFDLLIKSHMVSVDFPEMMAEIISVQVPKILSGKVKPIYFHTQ
# Chain of Glucocorticoid receptor (Homo sapiens) (P04150 whole entry, looked up): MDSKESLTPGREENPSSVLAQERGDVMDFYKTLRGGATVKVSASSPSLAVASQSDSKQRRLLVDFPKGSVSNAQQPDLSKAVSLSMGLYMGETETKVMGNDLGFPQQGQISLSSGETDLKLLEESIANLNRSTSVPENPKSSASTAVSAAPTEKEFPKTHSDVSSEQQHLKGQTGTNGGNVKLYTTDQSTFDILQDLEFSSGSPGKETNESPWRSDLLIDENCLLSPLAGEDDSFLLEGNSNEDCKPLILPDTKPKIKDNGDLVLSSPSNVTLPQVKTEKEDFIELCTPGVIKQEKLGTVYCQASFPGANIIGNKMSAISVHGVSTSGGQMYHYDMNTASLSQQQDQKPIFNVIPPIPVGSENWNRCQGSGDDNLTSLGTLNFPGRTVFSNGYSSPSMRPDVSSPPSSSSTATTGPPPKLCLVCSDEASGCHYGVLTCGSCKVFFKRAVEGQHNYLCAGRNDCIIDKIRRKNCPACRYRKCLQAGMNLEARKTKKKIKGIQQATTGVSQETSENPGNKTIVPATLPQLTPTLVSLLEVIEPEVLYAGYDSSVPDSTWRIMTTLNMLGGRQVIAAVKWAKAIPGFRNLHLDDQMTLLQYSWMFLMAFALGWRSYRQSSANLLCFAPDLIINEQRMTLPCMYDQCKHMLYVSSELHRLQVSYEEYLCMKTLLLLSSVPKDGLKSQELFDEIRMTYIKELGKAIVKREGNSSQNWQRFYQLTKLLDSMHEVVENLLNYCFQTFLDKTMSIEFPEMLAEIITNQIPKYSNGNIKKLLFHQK
SMILES,outcome [1],Potency [2],outcome [3],outcome [4],outcome [5],Potency [6],Potency [7],Potency [8],Potency [9],Potency [10],Potency [11],Potency [12],Potency [13],Potency [14],Potency [15],Potency [16],Potency [17],Potency [18],Potency [19],Potency [20]
O=C1CCCCCCCCCCCCCC1,inactive,inactive,inactive,inactive,inactive,inactive,inactive,inactive,inactive,inactive,inactive,inactive,inactive,inactive,–,–,–,–,–,–
NCCCC(=O)O,inactive,inactive,inactive,inactive,inactive,inactive,inactive,inactive,inactive,inactive,inactive,inactive,inactive,inactive,inactive,–,–,–,–,–
CCC(O)c1ccccc1 (centres undefined),inactive,inactive,inactive,inactive,inactive,inactive,inactive,inactive,inactive,inactive,inactive,–,–,inactive,inactive,inactive,–,–,–,–
NCCO/C=C/[C@H](N)C(=O)O,inactive,inactive,inactive,inactive,inactive,inactive,inactive,inactive,inactive,inactive,inactive,–,inactive,inactive,inactive,inactive,–,–,–,–
CC(=O)Oc1cc(C(F)(F)F)ccc1C(=O)O,inactive,inactive,inactive,inactive,inactive,inactive,inactive,inactive,inactive,inactive,inactive,inactive,inactive,inactive,inactive,–,–,–,–,–
c1ccc(-n2cnnn2)cc1,inactive,inactive,inactive,inactive,inactive,inactive,inactive,inactive,inactive,inactive,inactive,inactive,inactive,inactive,inactive,–,–,–,–,–
O=S(=O)(O)CC(S)CS (centres undefined),inactive,inactive,inactive,inactive,inactive,inactive,inactive,inactive,inactive,inactive,inactive,–,inactive,inactive,3.76 µM (active),–,inactive,inactive,inactive,–
CCSCC,inactive,inactive,inactive,inactive,inactive,inactive,inactive,inactive,inactive,inactive,inactive,inactive,–,inactive,inactive,–,–,–,–,–
C/C=C/C1=C(C(=O)O)N2C(=O)[C@@H](NC(=O)[C@H](N)c3ccc(O)cc3)[C@H]2SC1,inactive,inactive,inactive,inactive,inactive,inactive,inactive,inactive,inactive,inactive,inactive,–,inactive,–,inactive,inactive,inactive,inactive,inactive,–
OCCCNc1ccccc1,inactive,inactive,inactive,inactive,inactive,inactive,inactive,inactive,inactive,inactive,inactive,–,inactive,inactive,inactive,–,–,–,–,–
CC[C@@H](C)CCCCC(=O)N[C@@H](CCNCS(=O)(=O)O)C(=O)N[C@H](C(=O)N[C@@H](CCNCS(=O)(=O)O)C(=O)N[C@H]1CCNC(=O)[C@H]([C@@H](C)O)NC(=O)[C@H](CCNCS(=O)(=O)O)NC(=O)[C@H](CCNCS(=O)(=O)O)NC(=O)[C@H](CC(C)C)NC(=O)[C@@H](CC(C)C)NC(=O)[C@H](CCNCS(=O)(=O)O)NC1=O)[C@@H](C)O (X3-[Dab(CH2SO3H)]T[Dab(CH2SO3H)][Dab][Dab(CH2SO3H)][dL]L[Dab(CH2SO3H)][Dab(CH2SO3H)]T; lactam 4-C),inactive,inactive,inactive,inactive,inactive,inactive,inactive,inactive,inactive,inactive,inactive,–,–,inactive,18.8 µM (active),23.7 µM (active),–,inactive,inactive,inactive
NC(N)=NCCCCN=C(N)N,inactive,inactive,inactive,inactive,inactive,inactive,inactive,inactive,inactive,inactive,inactive,–,inactive,inactive,inactive,inactive,–,–,–,–
CCOC(=O)[C@H](CCc1ccccc1)N[C@@H](C)C(=O)N1[C@H](C(=O)O)C[C@H]2CCCC[C@@H]21,inactive,inactive,inactive,inactive,inactive,inactive,inactive,inactive,inactive,inactive,inactive,–,inactive,inactive,inactive,inactive,inactive,inactive,inactive,inactive
CN[C@H](CC(C)C)C(=O)N[C@H]1C(=O)N[C@@H](CC(N)=O)C(=O)N[C@H]2C(=O)N[C@H]3C(=O)N[C@H](C(=O)N[C@@H](C(=O)O)c4cc(O)cc(O)c4-c4cc3ccc4O)[C@H](O)c3ccc(c(Cl)c3)Oc3cc2cc(c3O[C@@H]2O[C@H](CO)[C@@H](O)[C@H](O)[C@H]2O[C@H]2C[C@](C)(N)C(O)[C@H](C)O2)Oc2ccc(cc2Cl)[C@H]1O (some centres undefined),inactive,inactive,inactive,inactive,inactive,inactive,inactive,inactive,inactive,inactive,–,inactive,inactive,inactive,inactive,inactive,–,–,–,–
CC(=O)NC[C@H]1CN(c2ccc(N3CCOCC3)c(F)c2)C(=O)O1,inactive,inactive,inactive,inactive,inactive,inactive,inactive,inactive,inactive,inactive,inactive,–,inactive,inactive,–,–,–,–,–,–
